Results on one compound are retold here after the supplement of paper PMC11732987, “Enantioselective OTUD7B fragment discovery through chemoproteomics screening and high-throughput optimisation” (Communications Chemistry, 2025).

Unmarked numbers belong to inactive results.

Assay in all cases: log2 ratio of Biotin-Ahx-Ub-VS probe labelling (fragment/DMSO); higher = less target engagement (more negative = stronger competition), active = hit call of the paper (q ≤ 0.05, log2 ratio ≤ -1)
Details in all cases: compound concentration: 200 uM; treatment time: 3 h

In experiment [1] the target is T1, USP19 (UniProt O94966).
T1 sequence (whole entry): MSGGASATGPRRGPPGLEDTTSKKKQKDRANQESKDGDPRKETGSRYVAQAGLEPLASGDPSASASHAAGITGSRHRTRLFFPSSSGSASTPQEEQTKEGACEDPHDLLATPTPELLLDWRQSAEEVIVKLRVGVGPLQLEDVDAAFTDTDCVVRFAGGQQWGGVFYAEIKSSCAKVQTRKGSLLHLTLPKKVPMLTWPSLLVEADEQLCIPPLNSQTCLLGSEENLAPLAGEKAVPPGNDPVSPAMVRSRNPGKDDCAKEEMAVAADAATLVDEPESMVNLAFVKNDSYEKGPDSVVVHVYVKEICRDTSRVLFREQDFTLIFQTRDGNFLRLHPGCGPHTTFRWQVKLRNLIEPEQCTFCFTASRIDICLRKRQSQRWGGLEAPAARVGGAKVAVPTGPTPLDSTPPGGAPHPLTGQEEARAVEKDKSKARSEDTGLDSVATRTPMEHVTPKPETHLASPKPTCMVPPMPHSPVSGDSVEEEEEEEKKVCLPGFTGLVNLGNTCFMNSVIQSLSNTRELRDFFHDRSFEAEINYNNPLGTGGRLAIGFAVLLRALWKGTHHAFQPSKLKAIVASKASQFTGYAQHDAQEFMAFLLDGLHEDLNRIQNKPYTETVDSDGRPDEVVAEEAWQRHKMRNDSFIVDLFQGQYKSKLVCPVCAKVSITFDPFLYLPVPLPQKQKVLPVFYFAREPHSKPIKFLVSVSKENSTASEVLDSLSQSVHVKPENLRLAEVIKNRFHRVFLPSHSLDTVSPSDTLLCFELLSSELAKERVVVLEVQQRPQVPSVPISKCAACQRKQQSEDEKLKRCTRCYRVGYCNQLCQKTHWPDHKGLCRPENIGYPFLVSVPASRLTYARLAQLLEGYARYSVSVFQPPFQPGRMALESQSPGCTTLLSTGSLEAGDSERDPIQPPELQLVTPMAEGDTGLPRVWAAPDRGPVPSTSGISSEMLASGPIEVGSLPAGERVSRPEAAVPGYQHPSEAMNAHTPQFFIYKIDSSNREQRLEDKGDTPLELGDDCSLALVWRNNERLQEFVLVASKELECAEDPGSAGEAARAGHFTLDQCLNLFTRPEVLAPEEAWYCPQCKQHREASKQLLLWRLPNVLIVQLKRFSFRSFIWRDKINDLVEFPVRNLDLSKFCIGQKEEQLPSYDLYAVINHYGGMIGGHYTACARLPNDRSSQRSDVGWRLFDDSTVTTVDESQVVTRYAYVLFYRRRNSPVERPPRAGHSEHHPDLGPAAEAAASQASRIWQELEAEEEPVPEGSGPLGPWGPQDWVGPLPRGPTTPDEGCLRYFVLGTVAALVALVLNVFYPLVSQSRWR
A digest of the protocol: (§1)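 Triplicate samples of HEK293T lysate, 495 µg each, received fragment at 200 µM or vehicle for 3 h, followed by Biotin-Ahx-Ub-VS (0.5 µM final) for 1 h. After NeutrAvidin enrichment of labelled DUBs and LysC/trypsin digestion, peptides were run by diaPASEF LC-MS/MS. The values are average log2 fragment/vehicle ratios from global-median-normalised Spectronaut label-free quantities, tested by unpaired t-test on proteins having ≥2 unique peptides.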

The target in experiment [2] is T2, USP22 (UniProt Q9UPT9).
T2 sequence (whole entry): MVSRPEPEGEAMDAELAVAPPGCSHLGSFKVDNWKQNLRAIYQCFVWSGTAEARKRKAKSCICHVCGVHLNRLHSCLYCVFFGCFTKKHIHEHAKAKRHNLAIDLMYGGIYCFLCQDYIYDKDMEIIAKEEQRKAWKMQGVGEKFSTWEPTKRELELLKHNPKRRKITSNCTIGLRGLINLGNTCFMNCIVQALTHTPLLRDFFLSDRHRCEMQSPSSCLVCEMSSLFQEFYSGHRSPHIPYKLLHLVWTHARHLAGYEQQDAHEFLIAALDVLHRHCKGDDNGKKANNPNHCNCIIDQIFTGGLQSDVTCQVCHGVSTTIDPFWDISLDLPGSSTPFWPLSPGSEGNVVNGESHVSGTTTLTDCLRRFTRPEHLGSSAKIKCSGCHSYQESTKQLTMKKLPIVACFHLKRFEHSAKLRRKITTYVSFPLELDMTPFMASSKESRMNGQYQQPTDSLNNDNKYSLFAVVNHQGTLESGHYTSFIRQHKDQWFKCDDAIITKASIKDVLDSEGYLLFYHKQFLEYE
A digest of the protocol:
as §1

Experiment [3] concerns the target USP24 (UniProt Q9UPU5). A digest of the protocol:
as §1

In experiment [4] the target is T3, USP25 (UniProt Q9UHP3).
T3 sequence (whole entry): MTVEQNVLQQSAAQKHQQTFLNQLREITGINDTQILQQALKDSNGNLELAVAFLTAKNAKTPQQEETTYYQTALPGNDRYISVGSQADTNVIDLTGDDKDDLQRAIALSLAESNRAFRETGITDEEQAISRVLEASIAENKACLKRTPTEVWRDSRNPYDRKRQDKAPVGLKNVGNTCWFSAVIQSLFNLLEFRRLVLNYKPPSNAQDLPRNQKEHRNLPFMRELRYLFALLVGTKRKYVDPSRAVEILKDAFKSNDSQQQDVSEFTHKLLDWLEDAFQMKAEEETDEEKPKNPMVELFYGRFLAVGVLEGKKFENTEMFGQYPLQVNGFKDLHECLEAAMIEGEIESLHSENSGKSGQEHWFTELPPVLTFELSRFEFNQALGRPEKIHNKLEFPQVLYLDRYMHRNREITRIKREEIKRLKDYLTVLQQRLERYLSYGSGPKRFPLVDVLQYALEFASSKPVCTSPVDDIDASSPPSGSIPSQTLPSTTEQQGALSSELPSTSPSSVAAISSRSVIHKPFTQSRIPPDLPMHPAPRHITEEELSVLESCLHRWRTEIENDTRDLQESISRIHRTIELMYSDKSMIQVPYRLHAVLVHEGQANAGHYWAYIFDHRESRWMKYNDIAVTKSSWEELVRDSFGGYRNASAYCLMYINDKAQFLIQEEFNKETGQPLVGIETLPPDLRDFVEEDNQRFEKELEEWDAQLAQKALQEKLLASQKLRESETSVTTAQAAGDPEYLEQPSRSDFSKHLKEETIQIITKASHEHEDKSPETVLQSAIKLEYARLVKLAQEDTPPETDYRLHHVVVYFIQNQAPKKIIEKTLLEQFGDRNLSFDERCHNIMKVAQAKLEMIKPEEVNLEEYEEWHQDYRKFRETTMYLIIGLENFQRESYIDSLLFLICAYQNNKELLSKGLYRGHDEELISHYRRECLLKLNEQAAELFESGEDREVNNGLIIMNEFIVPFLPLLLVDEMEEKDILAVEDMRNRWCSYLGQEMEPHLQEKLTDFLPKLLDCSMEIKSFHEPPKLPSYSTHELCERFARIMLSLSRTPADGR
A digest of the protocol: as §1

Experiment [5] deals with T4, USP28 (UniProt Q96RU2).
T4 sequence (whole entry): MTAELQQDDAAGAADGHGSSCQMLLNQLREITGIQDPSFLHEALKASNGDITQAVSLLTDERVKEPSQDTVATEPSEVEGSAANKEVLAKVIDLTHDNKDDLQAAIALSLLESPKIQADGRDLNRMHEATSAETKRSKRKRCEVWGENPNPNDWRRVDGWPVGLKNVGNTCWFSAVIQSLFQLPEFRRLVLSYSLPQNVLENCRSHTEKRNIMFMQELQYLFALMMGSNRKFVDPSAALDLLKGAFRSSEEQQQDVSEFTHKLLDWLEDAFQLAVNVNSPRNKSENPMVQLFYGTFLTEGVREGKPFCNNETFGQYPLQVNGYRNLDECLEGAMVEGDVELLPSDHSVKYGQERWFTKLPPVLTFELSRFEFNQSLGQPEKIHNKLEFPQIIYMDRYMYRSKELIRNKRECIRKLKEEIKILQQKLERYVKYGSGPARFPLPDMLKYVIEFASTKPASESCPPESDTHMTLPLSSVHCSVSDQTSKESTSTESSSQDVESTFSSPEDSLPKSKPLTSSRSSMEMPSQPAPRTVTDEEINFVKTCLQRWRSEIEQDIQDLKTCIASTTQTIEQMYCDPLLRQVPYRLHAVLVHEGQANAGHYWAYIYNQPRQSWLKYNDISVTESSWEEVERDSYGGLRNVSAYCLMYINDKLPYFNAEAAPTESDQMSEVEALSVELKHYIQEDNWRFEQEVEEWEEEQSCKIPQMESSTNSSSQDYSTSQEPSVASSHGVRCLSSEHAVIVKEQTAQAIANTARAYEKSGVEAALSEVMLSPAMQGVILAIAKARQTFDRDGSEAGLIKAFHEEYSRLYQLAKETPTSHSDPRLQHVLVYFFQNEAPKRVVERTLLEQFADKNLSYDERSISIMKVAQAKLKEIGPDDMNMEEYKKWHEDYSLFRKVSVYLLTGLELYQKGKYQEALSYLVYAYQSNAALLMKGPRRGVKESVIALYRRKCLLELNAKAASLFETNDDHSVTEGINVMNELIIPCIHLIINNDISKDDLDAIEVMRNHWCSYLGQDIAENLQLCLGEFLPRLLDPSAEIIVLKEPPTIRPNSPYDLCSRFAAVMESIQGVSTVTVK
Put shortly:
as §1

Chain of USP24 (Q9UPU5 whole entry): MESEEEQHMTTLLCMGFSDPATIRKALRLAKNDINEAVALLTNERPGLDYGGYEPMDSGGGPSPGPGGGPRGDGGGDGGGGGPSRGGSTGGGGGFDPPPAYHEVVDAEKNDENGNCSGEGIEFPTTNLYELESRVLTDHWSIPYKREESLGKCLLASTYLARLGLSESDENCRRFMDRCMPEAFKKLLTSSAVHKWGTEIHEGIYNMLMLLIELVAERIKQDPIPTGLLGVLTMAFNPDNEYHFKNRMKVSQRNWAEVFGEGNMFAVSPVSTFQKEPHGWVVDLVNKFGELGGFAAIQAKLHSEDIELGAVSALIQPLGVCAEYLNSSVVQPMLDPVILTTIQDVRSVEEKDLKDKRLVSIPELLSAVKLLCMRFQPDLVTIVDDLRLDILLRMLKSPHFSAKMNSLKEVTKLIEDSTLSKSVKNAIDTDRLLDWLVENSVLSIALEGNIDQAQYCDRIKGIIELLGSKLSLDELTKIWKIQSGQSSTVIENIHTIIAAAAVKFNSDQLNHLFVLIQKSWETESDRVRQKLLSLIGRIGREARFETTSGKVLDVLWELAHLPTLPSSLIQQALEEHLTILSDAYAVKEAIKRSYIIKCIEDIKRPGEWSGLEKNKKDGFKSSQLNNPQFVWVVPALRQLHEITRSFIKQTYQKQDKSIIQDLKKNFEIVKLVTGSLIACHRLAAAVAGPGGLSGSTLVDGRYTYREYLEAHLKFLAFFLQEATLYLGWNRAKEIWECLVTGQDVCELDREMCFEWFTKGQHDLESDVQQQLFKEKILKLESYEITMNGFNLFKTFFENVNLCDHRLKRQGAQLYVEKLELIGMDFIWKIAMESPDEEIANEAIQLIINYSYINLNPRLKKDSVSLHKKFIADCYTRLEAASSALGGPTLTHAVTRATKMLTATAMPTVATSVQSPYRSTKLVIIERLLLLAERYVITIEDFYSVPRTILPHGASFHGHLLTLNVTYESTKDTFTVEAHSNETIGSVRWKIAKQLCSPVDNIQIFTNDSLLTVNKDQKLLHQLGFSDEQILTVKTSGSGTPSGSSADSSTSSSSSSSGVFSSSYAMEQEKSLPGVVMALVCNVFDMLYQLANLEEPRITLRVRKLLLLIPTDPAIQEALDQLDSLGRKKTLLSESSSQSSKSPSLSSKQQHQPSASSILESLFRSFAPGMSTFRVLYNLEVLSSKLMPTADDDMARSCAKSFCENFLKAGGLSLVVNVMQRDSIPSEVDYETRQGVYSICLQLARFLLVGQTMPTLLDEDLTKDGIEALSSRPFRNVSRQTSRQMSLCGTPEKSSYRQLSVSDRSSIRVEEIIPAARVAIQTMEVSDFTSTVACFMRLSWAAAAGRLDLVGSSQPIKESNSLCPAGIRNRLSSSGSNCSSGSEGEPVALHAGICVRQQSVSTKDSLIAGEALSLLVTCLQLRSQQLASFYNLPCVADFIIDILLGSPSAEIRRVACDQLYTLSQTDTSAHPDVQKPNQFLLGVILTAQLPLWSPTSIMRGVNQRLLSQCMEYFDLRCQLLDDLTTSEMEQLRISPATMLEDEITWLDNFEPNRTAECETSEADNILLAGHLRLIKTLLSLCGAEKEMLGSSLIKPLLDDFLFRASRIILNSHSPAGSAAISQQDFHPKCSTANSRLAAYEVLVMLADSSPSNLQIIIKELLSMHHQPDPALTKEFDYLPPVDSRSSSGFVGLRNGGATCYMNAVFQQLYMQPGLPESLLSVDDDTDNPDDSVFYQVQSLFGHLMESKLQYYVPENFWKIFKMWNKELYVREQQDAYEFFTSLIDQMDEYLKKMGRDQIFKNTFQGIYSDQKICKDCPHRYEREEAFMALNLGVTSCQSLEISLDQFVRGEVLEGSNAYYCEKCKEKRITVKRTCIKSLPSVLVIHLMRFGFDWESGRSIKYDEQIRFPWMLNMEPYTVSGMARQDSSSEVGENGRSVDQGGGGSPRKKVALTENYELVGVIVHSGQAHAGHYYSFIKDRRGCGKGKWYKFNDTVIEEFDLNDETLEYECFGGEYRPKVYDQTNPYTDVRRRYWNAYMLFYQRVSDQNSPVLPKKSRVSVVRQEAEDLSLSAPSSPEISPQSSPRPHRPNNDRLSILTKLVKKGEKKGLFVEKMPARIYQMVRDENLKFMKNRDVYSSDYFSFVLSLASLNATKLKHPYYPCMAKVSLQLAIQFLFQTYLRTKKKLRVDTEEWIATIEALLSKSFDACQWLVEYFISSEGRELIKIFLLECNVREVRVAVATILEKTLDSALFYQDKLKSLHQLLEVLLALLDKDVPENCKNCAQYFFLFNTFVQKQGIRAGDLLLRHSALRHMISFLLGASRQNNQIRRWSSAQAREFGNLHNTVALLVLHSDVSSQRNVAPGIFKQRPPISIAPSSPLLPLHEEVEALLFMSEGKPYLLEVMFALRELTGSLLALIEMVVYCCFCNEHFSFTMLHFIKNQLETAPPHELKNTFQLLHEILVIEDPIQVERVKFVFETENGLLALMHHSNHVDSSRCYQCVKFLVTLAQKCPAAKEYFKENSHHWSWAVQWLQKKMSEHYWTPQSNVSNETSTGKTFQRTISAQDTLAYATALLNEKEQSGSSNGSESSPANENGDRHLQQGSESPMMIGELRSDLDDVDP

Turning to `O=C(CCl)Nc1cccc(C(=O)N2CCSCC2)c1`, the “log2 ratio of Biotin-Ahx-Ub-VS probe labelling” value is -0.239 in experiment [1]; -0.0474 in experiment [2]; -0.522 in experiment [3]; -1.17 (active) in experiment [4]; -0.818 in experiment [5].
